From PubChem BioAssay AID2535 (National Center for Advancing Translational Sciences (NCATS), 2010)

molecular target: Pyruvate kinase PKLR (Homo sapiens) (UniProt P30613); test: Secondary Concentration-Response Assay for Activators of Human Liver Pyruvate Kinase: for Probe SAR; conditions: purified hPK-L, ATP production, Kinase-Glo luminescence; series mostly up to 58.3 µM; activity change, positive = activation: at the top concentration;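 further: 0% = uninhibited enzyme wells on each plate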
Procedure, shortened: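 Luciferase-coupled luminescence (Kinase-Glo) reports ATP made by 0.1 nM hPK-L from 0.5 mM PEP (at Km) and 0.1 mM ADP (about 10-fold below Km); pH 7.2 imidazole buffer, 1 h room temperature, in concentration-response format.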

Pyruvate kinase PKLR (Homo sapiens), sequence (P30613 whole entry, looked up): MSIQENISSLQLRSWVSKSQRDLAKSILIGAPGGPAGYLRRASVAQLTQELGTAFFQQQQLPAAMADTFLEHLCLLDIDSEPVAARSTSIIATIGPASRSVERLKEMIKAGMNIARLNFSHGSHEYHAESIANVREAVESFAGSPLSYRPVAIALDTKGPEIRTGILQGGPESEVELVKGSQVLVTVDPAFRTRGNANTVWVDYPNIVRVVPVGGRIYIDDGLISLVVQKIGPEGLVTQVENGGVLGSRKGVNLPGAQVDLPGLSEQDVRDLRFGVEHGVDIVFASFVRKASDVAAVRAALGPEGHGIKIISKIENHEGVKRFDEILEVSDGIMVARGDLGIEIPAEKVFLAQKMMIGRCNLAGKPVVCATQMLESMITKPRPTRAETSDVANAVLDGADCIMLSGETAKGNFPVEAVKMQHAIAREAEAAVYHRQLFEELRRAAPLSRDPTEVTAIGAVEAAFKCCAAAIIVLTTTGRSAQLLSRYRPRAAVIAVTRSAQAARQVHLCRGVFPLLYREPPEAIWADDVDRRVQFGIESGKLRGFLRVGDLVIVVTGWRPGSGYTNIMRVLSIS

Activity change, positive = activation, inactive:
Cc1ccc(NS(=O)(=O)c2ccc3ccccc3c2)cc1C 5.46%
Cc1ccc(NS(=O)(=O)c2ccc3[nH]c(=O)[nH]c3c2)cc1C 12.4%
O=C1CCc2cc(S(=O)(=O)Nc3ccc4ccccc4c3)ccc2N1 6.53%
Cc1ccccc1NS(=O)(=O)c1ccc2c(c1)CCC(=O)N2 6.63%
O=C1c2ccccc2C(=O)N1c1cccc2ccncc12 2.75%
Cc1ccc(NS(=O)(=O)c2cc3c(cc2/C=C/c2ccccc2)NC(=O)CO3)cc1C -0.901%
Cc1ccc(NS(=O)(=O)c2ccc3c(c2)CCC(C)(C)O3)cc1C 7.91%
Cc1ccc(NS(=O)(=O)c2ccc3c(c2)N(C)C(=O)CO3)cc1C 11.9%
Cc1ccc(NS(=O)(=O)c2ccc3c(ccn3C)c2)cc1C 6.76%
CSc1cc2c(s1)c1cnn(Cc3cccc(O)c3)c(=O)c1n2C 4.55%
Cc1ccc(NS(=O)(=O)c2ccc(-c3ccccc3)cc2)cc1C 10.8%
Cc1ccc(Cl)cc1NS(=O)(=O)c1cc2c(cc1Cl)CCC(=O)N2 9.87%
O=C1CCc2cc([S+](=O)([O-])Nc3ccc(N[S+](=O)([O-])c4ccc5c(c4)CCC(=O)N5)cc3)ccc2N1 6.99%
O=C1CCc2cc(S(=O)(=O)Nc3ccccc3Cl)ccc2N1 -6.82%
